Hits are enriched below; roughly 2.2% of the tested compounds scored in any of these assays.
Vaccinia mCherry – qHTS for Stage-Specific Inhibitors of Vaccinia Orthopoxvirus: mCherry Reporter Primary qHTS. Vaccinia virus mCherry reporter infection, fluorescence. Potency, µM (titrated, usually from 36.5 µM), without a hit: at the top dose activity change, negative = inhibition, most hits filed as inhibitors. 0.63% of 310,000 active. AID 720579, 2013; calls by dose curve; tested in A549 cells; note: nearly all actives have a fitted effect of over 35% in size
VACV Venus inh – qHTS for Stage-Specific Inhibitors of Vaccinia Orthopoxvirus: Venus Reporter Primary qHTS; Vaccinia virus Venus reporter expression, fluorescence; Potency, µM (titrated, usually from 36.5 µM), for the others: top-dose activity change, negative = inhibition, hits mostly inhibitors; 0.46% of 330,000 active; AID 720580, 2013; calls by dose curve; tested in A549 cells; note: nearly all actives have a fitted effect of over 30% in size
FMDV inh – High Throughput Screening for Foot and Mouth Disease Virus Antivirals; FMDV antiviral cell-based qHTS; 1.2% of 410,000 active; Potency, µM (doses to about 57.9 µM), for the others: top-dose activity change, negative = inhibition, usual class: inhibitors; calls by dose curve; tested in HEK293T cells; note: read-out not given here; nearly all actives have a fitted effect of over 45% in size
Giardia FBPA inh-1 – qHTS Assay for Inhibitors of Fructose-1,6-bisphosphate Aldolase from Giardia Lamblia; 0.71% of 290,000 active; A8B2U2; purified Giardia FBPA; Potency, µM (doses to about 59.6 µM), inactives show at the top dose activity, negative = inhibition, actives largely listed as inhibitors; AID 2451, 2010; note: nearly all actives have a fitted effect of over 55% in size
Target sequence (A8B2U2 whole entry, looked up): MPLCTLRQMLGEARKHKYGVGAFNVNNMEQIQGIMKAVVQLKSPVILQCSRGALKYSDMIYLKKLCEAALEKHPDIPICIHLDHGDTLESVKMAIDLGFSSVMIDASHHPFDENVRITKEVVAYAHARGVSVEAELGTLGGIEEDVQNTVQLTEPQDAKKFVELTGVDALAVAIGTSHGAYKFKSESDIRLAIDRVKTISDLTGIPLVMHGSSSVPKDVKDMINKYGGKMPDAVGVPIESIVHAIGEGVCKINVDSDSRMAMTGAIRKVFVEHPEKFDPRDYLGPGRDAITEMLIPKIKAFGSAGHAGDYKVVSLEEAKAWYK
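40 nM FBPA preincubated 10 min at RT with compound (up to 57.5 uM final), then substrate plus GAPDH/TPI/NAD/arsenate coupling and diaphorase/resazurin added. Fluorescence read after 20 min at RT, 525/598 nm.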
Giardia growth – qHTS Assay for Inhibitors of Fructose-1,6-bisphosphate Aldolase from Giardia Lamblia: Giardia lamblia growth inhibition. shares compounds with Giardia FBPA inh-1. Giardia lamblia trophozoite growth inhibition. Potency, µM (series often up to 57.5 µM), inactives show at the highest dose activity change, negative = inhibition, actives largely listed as inhibitors. 5% of 1,500 active. AID 2785, 2010;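 note: trophozoites exposed to compound for 48 h at 37 °C; nearly all actives have a fitted effect of over 70% in size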
Mammalian tox – qHTS Assay for Inhibitors of Fructose-1,6-bisphosphate Aldolase from Giardia Lamblia: Mammalian cellular toxicity; mammalian cell viability counter-screen, qHTS; AID 2786, 2010; 4% of 1,500 active; Potency, µM (top dose mostly 57.5 µM), for inactives: top-dose viability change, negative = toxicity, usual class: inhibitors; shares compounds with Giardia FBPA inh-1;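 note: Chinese hamster ovary cells used as mammalian cytotoxicity surrogate; viability measured as cellular ATP by luminescence; compound exposure lasted 48 h before reading; nearly all actives have a fitted effect of over 60% in size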
Giardia FBPA inh-2 – qHTS Assay for Inhibitors of Fructose-1,6-bisphosphate Aldolase from Giardia Lamblia: Primary screen confirmation. Potency, µM (highest dose often 57.5 µM), inactives show top-dose activity change, negative = inhibition, usual class: inhibitors. purified Giardia aldolase enzyme activity, qHTS. shares compounds with Giardia FBPA inh-1. 5% of 1,500 active; note: nearly all actives have a fitted effect of over 45% in size
Rabbit FBPA inh – qHTS Assay for Inhibitors of Fructose-1,6-bisphosphate Aldolase from Giardia Lamblia: Rabbit FBPA Selectivity; Rabbit muscle FBPA enzyme inhibition, selectivity counter-screen; 4% of 1,500 active; Potency, µM (highest dose often 57.5 µM), inactives show top-dose activity, negative = inhibition, hits mostly inhibitors; shares compounds with Giardia FBPA inh-1; note: nearly all actives have a fitted effect of over 60% in size
GAPDH counter – qHTS Assay for Inhibitors of Fructose-1,6-bisphosphate Aldolase from Giardia Lamblia: Coupling assay counterscreen confirmation | shares compounds with Giardia FBPA inh-1 | GAPDH coupling enzyme counterscreen, biochemical, qHTS | Potency, µM (titrated, usually from 57.5 µM), for inactives: at the highest dose activity change, negative = inhibition, most hits filed as inhibitors | AID 2795, 2010 | 6% of 1,500 active; note: nearly all actives have a fitted effect of over 55% in size
Starred values were filed as active, the others as inactive; i = inactive; ? = inconclusive; . = no result given; ! = a repeat was not active; [ ] = another dose, or the depositor's remark. Unless noted, calls come from the whole dose curve; as a rule, active = well fitted curve in the direction sought with a large enough effect; inconclusive = small, poorly fitted or top-dose-only effect, or another doubt; inactive = no such curve, though single readings can be large; an effect the other way counts as inactive or inconclusive. % is set by controls: 0 for no effect and ±100 for the full control effect; potency is the fitted concentration of half-maximal effect.

SMILES	Vaccinia mCherry	VACV Venus inh	FMDV inh	Giardia FBPA inh-1	Giardia growth	Mammalian tox	Giardia FBPA inh-2	Rabbit FBPA inh	GAPDH counter
CCOc1cc(/C=C2\SC(=N)N(c3nccs3)C2=O)ccc1OCCN1CCOCC1	11.2µM*	?	?	?	.	.	.	.	.
O=C(NCC1CCC2(CCN(Cc3ccc4ncccc4c3)CC2)O1)C1CCCO1 (configuration not stated)	i	-12.8%	-4.4%	.	.	.	.	.	.
O=C(CCc1ccccc1)NNC(=O)CCc1ccccc1	.	.	18.5%	12.0%	.	.	.	.	.
CC(C)C[C@H](NC(=O)c1nc[nH]c1C(=O)N[C@@H](CCCCNC(=O)OC(C)(C)C)C(=O)OC(C)(C)C)C(=O)OC(C)(C)C	?	?	?	-21.9%	.	.	.	.	.
CCN1CCN(CC(=O)Nc2cc(C(F)(F)F)ccc2OCCOC)CC1	.	.	-14.6%	6.29µM*	37.1%	-3.7%	3.3%	0.1%	5.3%
COc1ccc(CCNC(=O)c2cnn(-c3nccc(-c4cccs4)n3)c2C)cc1OC	-12.8%	?	24.5%	.	.	.	.	.	.
CC(=O)NC(c1cccs1)c1cc([N+](=O)[O-])c2cccnc2c1O (configuration not stated)	?	?	?	?	0.8%[38.3 µM]	29.1µM*	?	?	13µM*
Clc1cccc(CN2CCN(Cc3ccco3)CC2)c1	-8.1%	-12.4%	6.1%	14.1µM*	-17.1%	-9.5%	-0.8%	-3.3%	1.6%
CC(=O)Nc1ccccc1-c1nc(CNC(=O)c2ccc(-c3ccccc3F)cc2)c(C)o1	-23.5%	-22.0%	16.1%	.	.	.	.	.	.
NCCCC[C@H](N)C(=O)N[C@@H](CCCN=C(N)N)C(=O)N1CCC[C@H]1C(=O)N1CCC[C@H]1C(=O)NCC(=O)N[C@@H](Cc1ccccc1)C(=O)N[C@@H](CO)C(=O)N1CCC[C@H]1C(=O)N[C@@H](Cc1ccccc1)C(=O)O	.	.	.	-3.0%	.	.	.	.	.
O=C(Nc1ccc(NC(=O)c2cccs2)cc1)c1ccc(Cl)cc1	-3.2%	-3.9%	-2.1%	.	.	.	.	.	.
COCCN(C(=S)Nc1ccc(OC)c(Cl)c1)C1CCN(C(C)C)CC1	-7.6%	-13.8%	-2.3%	11.2µM*	?	-3.4%	-9.5%	-0.7%	-2.8%
CCNC(=S)NN=C1c2ccccc2-c2ccccc21	-23.3%	-19.3%	-16.0%	1.8%	.	.	.	.	.
COc1ccccc1C1NC(=O)NC(C)=C1C(=O)OCc1ccccc1 (configuration not stated)	-15.9%	-14.8%	?	-5.5%	.	.	.	.	.
CCc1nc2nc(C)cc(Nc3cccc(C(F)(F)F)c3)n2n1	.	10µM*	0.0%	-0.2%	.	.	.	.	.
Cn1c(C(=O)N2CCN(c3ncccn3)CC2)cc2c(=O)n(C)c3ccccc3c21	.	.	-23.4%	17.7µM*	.	.	.	.	.
CC(C)N(CC#CCC(O)(c1ccccc1)C1CCCC1)CCO (configuration not stated)	.	.	-18.2%	9.98µM*	4.0%[38.3 µM]	-2.6%	2.2%	1.3%	-0.1%
